Compound activity as filed in PubChem BioAssay.
Shown are actives, neighbours in structure and some others; about 1.9% of the full set was active somewhere.
NR1D1 modulator – modulators of Rev-erb alpha DNA binding, primary screen, biochemical, FITC-DNA, fluorescence polarization, uHTS | Nuclear receptor subfamily 1 group D member 1 (Homo sapiens), P20393 | Rev-erbα–FITC-DNA binding, 90 min | activity, % at 10 µM | 370,000 tested, 0.79% active | AID 1259318, 2017;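 active = activity above about 14%, limit read from the data; passing the limit was not always enough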;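 note: 0% = DMSO wells with 35 nM protein and 100% = DMSO wells with 750 nM protein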
aDG glyco act – activators of alpha-DG glycosylation, primary screen, uHTS, Pro5-aDG cells, AlphaScreen; AID 624168, 2012; activation, % at 10 µM; alpha-DG glycosylation AlphaScreen (IIH6); 0% Pro5, 100% B10-LARGE cell signal; 360,000 tested, 0.22% active;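 active = activation of at least 8% versus controls, or a plate z-score of at least 8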;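 note: Pro5 are CHO cells carrying HIG-tagged alpha-DG that lacks glycosylation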
ZTA DNA inh – blocks Epstein-Barr virus ZTA, an EBNA-1 counter-screen | ZTA-DNA binding, fluorescence polarization | 320,000 tested, 0.15% active | AID 2234 | inhibition, % at 11 µM | P03206; in the data active = inhibition above about 33%
Target sequence (P03206 whole entry, looked up): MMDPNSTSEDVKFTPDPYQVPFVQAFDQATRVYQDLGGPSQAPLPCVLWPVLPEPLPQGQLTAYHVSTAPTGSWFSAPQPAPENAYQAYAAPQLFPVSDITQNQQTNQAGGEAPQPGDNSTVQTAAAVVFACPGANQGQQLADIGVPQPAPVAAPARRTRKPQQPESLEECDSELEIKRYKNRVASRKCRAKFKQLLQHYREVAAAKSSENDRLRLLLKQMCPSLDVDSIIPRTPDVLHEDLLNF
EBNA-1 inh – EBNA-1 DNA-binding inhibitors, primary screen, biochemical, fluorescence polarization | 300,000 tested, 0.34% active | inhibition, % at 14.8 µM; in the data active = inhibition above about 28%
PG9 binder – binders of HIV-1 gp120 antibody PG9, primary screen, biochemical, TR-FRET | inhibition, % at 6.7 µM | TR-FRET gp120-PG9 antibody binding | 360,000 tested, 0.43% active | HIV-1 gp120 / PG9 antibody interaction; in the data active = inhibition above about 8.5%
NCF1 inh – p47phox/p22phox peptide binding inhibitors, primary screen, biochemical, uHTS, NADPH oxidase regulatory subunit; Neutrophil cytosol factor 1 (Homo sapiens), P14598; fluorescence polarization, 2 h; 220,000 tested, 0.53% active; inhibition, % at 24.7 µM;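 active = inhibition above about 30%, limit read from the data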;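 note: 0% = p47phox with labelled peptide and 100% = labelled peptide alone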
Target sequence (P14598 whole entry, looked up): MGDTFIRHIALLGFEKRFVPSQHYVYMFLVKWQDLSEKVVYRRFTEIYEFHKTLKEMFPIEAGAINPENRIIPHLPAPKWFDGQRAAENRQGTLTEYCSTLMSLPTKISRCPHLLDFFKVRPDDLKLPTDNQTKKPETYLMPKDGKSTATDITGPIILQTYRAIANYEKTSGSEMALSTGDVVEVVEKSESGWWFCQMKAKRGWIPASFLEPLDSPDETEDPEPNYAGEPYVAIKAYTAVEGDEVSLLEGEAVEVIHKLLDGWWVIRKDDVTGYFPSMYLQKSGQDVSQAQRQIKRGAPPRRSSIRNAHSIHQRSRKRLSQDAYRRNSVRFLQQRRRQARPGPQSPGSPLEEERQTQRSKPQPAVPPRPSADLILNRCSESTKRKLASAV
* = called active by the depositor.

Results for CCCN(CC(=O)Nc1ccc(C(N)=O)cc1)CC(=O)Nc1cc(Cl)ccc1Cl ?
NR1D1 modulator: -2.0; aDG glyco act: 0.3; ZTA DNA inh: 0.7; EBNA-1 inh: 22.8; PG9 binder: -1.2; NCF1 inh: -2.8

How did Cc1ccc(Cn2c(=S)[nH]c3ccccc3c2=O)cc1 do in these assays?
NR1D1 modulator: 12.5; aDG glyco act: -0.1; ZTA DNA inh: 2.8; EBNA-1 inh: -7.8; PG9 binder: -3.0

Results for CCN(CC)c1ccc(/C=c2/sc3nnc(-c4ccccc4C)n3c2=O)cc1 ?
NR1D1 modulator: 13.1; aDG glyco act: -0.2; ZTA DNA inh: -6.7; EBNA-1 inh: -1.7; PG9 binder: 0.0; NCF1 inh: -191.6

How did CS(=O)(=O)N(CC(=O)Nc1ccccc1Sc1ccccc1)c1ccc(F)cc1 do in these assays?
NR1D1 modulator: 1.8; aDG glyco act: 0.2; ZTA DNA inh: 3.5; EBNA-1 inh: 6.8; PG9 binder: 14.4*; NCF1 inh: -15.6

What do the screens show for `C1CN(CC2CCN(c3nc4nonc4nc3N3CCSCC3)CC2)CCO1`?
NR1D1 modulator: -2.0; aDG glyco act: 0.1; ZTA DNA inh: -10.2; EBNA-1 inh: -7.3; PG9 binder: 0.2; NCF1 inh: 33.8*

What do the screens show for `CC(C)CNC(=O)CC1Oc2ccccc2NC1=O` (stereo not given)?
NR1D1 modulator: -4.2

How did O=C(ONc1ccc(N=NC(=O)c2ccccc2O)cc1)c1ccccc1 do in these assays?
NR1D1 modulator: -4.2; aDG glyco act: 0.0; ZTA DNA inh: -4.5; EBNA-1 inh: 4.9; PG9 binder: 1.1; NCF1 inh: 31.2*

How did CCOc1ccc(-n2c(SCC(=O)Nc3ccccc3-c3ccccc3)nnc2-c2ccncc2)cc1 do in these assays?
NR1D1 modulator: 12.5

Results for COC(=O)c1ccc(Cn2ccc3ccc(-c4ccc5ccn(C(=O)c6ccccc6)c5c4)cc32)cc1 ?
NR1D1 modulator: 13.6

Results for COc1ccc(OC)c(NC(=O)CSc2nc3ccccc3c3nc4ccccc4n23)c1 ?
NCF1 inh: 79.2*

What do the screens show for `CN(C)/C=N/c1c(C#N)cnn1-c1ccc(C(F)(F)F)cn1`?
NR1D1 modulator: -5.3; aDG glyco act: 0.0; ZTA DNA inh: -9.0; EBNA-1 inh: -4.4; PG9 binder: -1.4; NCF1 inh: 155.3*

How did Cc1ccc(N2CCN(C(=O)c3ccccc3)CC2)c(C)c1 do in these assays?
NR1D1 modulator: -5.3; aDG glyco act: 0.0; ZTA DNA inh: 6.1; EBNA-1 inh: -2.0; PG9 binder: -1.3; NCF1 inh: 91.5*

What do the screens show for `O=C(O)/C(=C\c1ccco1)NC(=O)c1cccc2ccccc12`?
NR1D1 modulator: -0.3; aDG glyco act: -0.1; ZTA DNA inh: -1.4; EBNA-1 inh: 0.1; PG9 binder: -0.5; NCF1 inh: 126.7*

How did CCn1nc(C)c(CN2CCC(C(=O)Nc3cccc(-c4cccc(F)c4)c3)CC2)c1C do in these assays?
NR1D1 modulator: -6.8; aDG glyco act: 8.0*; ZTA DNA inh: -5.7; EBNA-1 inh: 3.2; PG9 binder: 1.7

Results for CCCCCc1cc(=O)oc2c(C(CCN3CCCC(C)C3)c3ccc4c(c3)OCO4)c(OC)cc(OC)c12 (stereo not given) ?
NR1D1 modulator: -0.5; aDG glyco act: 1.8; ZTA DNA inh: 0.2; EBNA-1 inh: 2.9; PG9 binder: -2.6; NCF1 inh: 32.9*

Results for O=C1C(=O)c2ccccc2C(O)=C1CCCCl ?
aDG glyco act: 3.8*; ZTA DNA inh: -5.0; EBNA-1 inh: 1.5; NCF1 inh: -1.7

What do the screens show for `O=C(Nc1ccc(Nc2ccccc2)cc1)c1ccc(Cl)cc1`?
NR1D1 modulator: 2.5; aDG glyco act: 0.3; ZTA DNA inh: -10.9; EBNA-1 inh: 0.8; PG9 binder: -0.9

What do the screens show for `O=C1C(c2c(O)[nH]c3ccccc23)=Nc2ccccc21`?
NR1D1 modulator: -6.6; aDG glyco act: -0.2; ZTA DNA inh: 1.3; EBNA-1 inh: -1.8; PG9 binder: -3.5; NCF1 inh: 93.1*

What do the screens show for `Cc1ccccc1NC(=O)CN1C(=O)N/C(=C\c2ccc(N3CCOCC3)c(F)c2)C1=O`?
NR1D1 modulator: 16.6; aDG glyco act: 0.1; ZTA DNA inh: 6.6; EBNA-1 inh: 55.6*; PG9 binder: -0.3; NCF1 inh: 24.2

What do the screens show for `Cc1ccc(NC(=O)c2c(C(=O)Nc3ccccc3)sc3nc(C)cc(=O)n23)cc1`?
NR1D1 modulator: -4.3; aDG glyco act: -0.2; ZTA DNA inh: -12.2; EBNA-1 inh: -13.3; PG9 binder: -0.2; NCF1 inh: -10.5

How did CN(C)c1ccc(N2CN=C3SCC(=O)N3C2)cc1 do in these assays?
NR1D1 modulator: -0.5; aDG glyco act: -0.2; ZTA DNA inh: active; EBNA-1 inh: active; PG9 binder: -17.1; NCF1 inh: -7.9

How did O=C(Cn1cc2c(n1)CCCCC2)NCc1ccccn1 do in these assays?
NR1D1 modulator: 3.6; aDG glyco act: 0.1; ZTA DNA inh: 3.0; EBNA-1 inh: 6.0; PG9 binder: -1.2; NCF1 inh: 43.4*

What do the screens show for `Cc1ccc(NC(=S)N(CCCN2CCCC2)Cc2cccn2Cc2ccc(Cl)cc2)cc1C`?
NR1D1 modulator: 2.8; aDG glyco act: 0.7; ZTA DNA inh: -18.1; EBNA-1 inh: -1.5; PG9 binder: -1.3; NCF1 inh: 4.8

How did O=C1/C(=C/C=C/c2ccco2)SC(=S)N1NS(=O)(=O)c1ccccc1 do in these assays?
NR1D1 modulator: -24.7; aDG glyco act: 0.3; ZTA DNA inh: 69.7*; EBNA-1 inh: 43.6*; PG9 binder: -3.0; NCF1 inh: -38.1

How did C#CCOCCOCCOCCNc1nc(N2CCN(C(=O)[C@H](CCCCN)n3cc([C@@H](N)CO)nn3)CC2)nc(N2CCN(C(=O)[C@H](Cc3cc4ccccc4[nH]3)n3cc([C@@H](N)CO)nn3)CC2)n1 do in these assays?
ZTA DNA inh: -4.5; EBNA-1 inh: -8.0; NCF1 inh: 38.9*

What do the screens show for `Cc1[nH]ccc(=O)c1OCc1ccc(Cl)cc1`?
NR1D1 modulator: -5.2; aDG glyco act: 0.0; ZTA DNA inh: -3.6; EBNA-1 inh: 1.2; PG9 binder: -1.5; NCF1 inh: 5.9
